Screening data from PubChem BioAssay.
aSyn 5UTR inh – MLPCN primary screen, SNCA 5' untranslated region | alpha-synuclein 5'UTR reporter, inhibitor activity | inhibition, % (tested at 7.5 µM) | actives 0.82% (n = 300,000); in the data active = inhibition above about 60%;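 also: H4 neuroglioblastoma cells stably carrying SNCA 5'UTR luciferase fusion; 0% = DMSO wells and 100% = positive control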
Mdm2 MdmX PPI – inhibitors of human Mdm2-MdmX association, primary screen, cell-based, luminescence, split luciferase, SaOS-2, uHTS; Protein Mdm4 (Homo sapiens) + E3 ubiquitin-protein ligase Mdm2 (Homo sapiens), …; actives 3% (n = 330,000); AID 485346, 2010; SaOS-2 split-luciferase Mdm2/MdmX complementation; inhibition, % at 8 µM;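 active = inhibition of at least 50% at 8 µM in the primary screen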
CSC inhib – cancer stem cell viability inhibitors, primary screen, luminescence. cancer stem cell-like cells viability. inhibition, % at 7.5 µM. actives 1.1% (n = 300,000); in the data active = inhibition above about 75%; tested in HMLE shEcad cells
Beta apoptosis – inhibitors of cytokine-induced beta cell apoptosis, primary screen, luminescence; INS-1E cytokine-induced death, ATP luminescence, 48 h; percent of positive-control rescue, neutral wells zero; protection from apoptosis, % (concentration not given with the values); actives 0.8% (n = 300,000); AID 435005, 2010;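 active = Every replicate reaches about 75%, or at least half do and their mean reaches it too, limit read from the data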;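 also: 0% = cytokine-treated negative control wells and 100% = positive control rescue; higher means more ATP so stronger rescue from cytokine killing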
Bfl-1 A1 inh – caspase 3/7 activation in MEF A1-2A-BIM cells, primary screen, A1 inhibitor project, cell-based, luminescence, HTS; Caspase-Glo 3/7 luminescence, 3 h; percent of clofoctol response, vehicle zero; caspase activation, % (concentration not given with the values); AID 2462, 2010; actives 0.066% (n = 330,000);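 active = over half of replicate activation scores above 10%, or exactly half above 10 with the replicate mean above 10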
Mdm2-MdmX conf – Mdm2-MdmX complex disruptors, retested hits, confirmation, luminescence, single concentration | shares compounds with Mdm2 MdmX PPI | Mdm2-MdmX binding, luminescent assay | inhibition, % at 8 µM | actives 55% (n = 10,000); in the data active = inhibition above about 40%
FLuc counter – full-length luciferase signal inhibition, confirmation, counter-screen for Mdm2/MdmX interaction inhibitor project, cell-based, single concentration, SaOS-2 | inhibition, % at 8 µM | SaOS-2 full-length luciferase counterscreen, luminescence | shares compounds with Mdm2 MdmX PPI | actives 77% (n = 6,200);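 active = mean inhibition at 8 µM reaching about 37%, which flags the compound as non-specific, limit read from the data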;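 also: p53-null SaOS-2 cells with luciferase driven by a doxycycline-inducible promoter; compound on cells about two nights before reading with doxycycline added after day one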
* = called active by the depositor; u = inconclusive; x = no result given. Only some compounds are listed: those with a hit (about 4.1% of all), similar ones and a draw of the others.

SMILES | aSyn 5UTR inh | Mdm2 MdmX PPI | CSC inhib | Beta apoptosis | Bfl-1 A1 inh | Mdm2-MdmX conf | others
C[n+]1ccc(/C=C/c2c[nH]c3ccc(F)cc23)cc1 | -10 | 48 | 11 | 58 | 0 | x
O=C(COC(=O)c1ccc(F)c([N+](=O)[O-])c1)NC(=O)NCc1ccccc1 | x | 73* | 35 | -8 | 0 | -1
CCCCN(C(=O)CSc1n[nH]c(-c2ccc(C)cc2)n1)c1c(N)n(CCCC)c(=O)[nH]c1=O | 13 | -7 | -5 | -4 | 1 | x
C=CCc1cc(/C=C2/NC(=S)NC2=O)cc(OC)c1O | u | 55* | -1 | 5 | 0 | 20
CC(C)C(=O)Nc1cc2c3c(c1)CCN3C(=O)CC2 | 9 | 22 | -3 | 2 | 0 | x
NC(=O)N/N=C/c1c(Sc2nnnn2-c2ccccc2)nc2ccccn2c1=O | -33 | 62* | 25 | -51 | 1 | 50* | FLuc counter=23
COc1ccc(OC)c(-c2nnc3n2N=C(c2ccc(OC)c(OC4CCCC4)c2)CS3)c1 | x | 84* | 66 | 10 | 0 | 75* | FLuc counter=66*
O=C(/C=C/c1ccco1)Nc1ccc(Oc2ccc(Cl)cc2)cc1 | -203 | 55* | 2 | 25 | -1 | 60* | FLuc counter=40*
CCn1c(=O)n(CC)c2cc(N3CCCC3)c(NC(=O)c3cc(Cl)ccc3OC)cc21 | -4 | 64* | 30 | 6 | 0 | 21
O=S(=O)(c1ccc2nc(N3CCN(c4ccccc4)CC3)ccc2c1)N1CCCCC1 | -26 | 42 | -11 | -7 | 0 | x
Cc1ccc(-c2nc(C(Cl)Cl)c3ccccc3n2)cc1 | 93* | 96* | 132* | 94* | 1 | 49* | FLuc counter=15
O=S(=O)(C/C(=C/CO)S(=O)(=O)c1ccccc1)c1ccccc1 | -71 | 89* | 3 | 90* | 0 | 96* | FLuc counter=51*
N#Cc1ncc(-c2ccc3c(c2)OCCOCCOCCOCCOCCO3)nc1C#N | 16 | 71* | 31 | -1 | 0 | 61* | FLuc counter=11
CCCn1nc(C(=O)Nc2cccc(S(=O)(=O)N(C)c3ccccc3)c2)c2ccccc2c1=O | x | 53* | -4 | 12 | 0 | 13
CCOC(=O)C1=C(c2ccccc2)NC(N)=NC1c1ccc(OCc2ccc(C(=O)OC)cc2)cc1 (stereo not drawn) | -20 | 100* | -5 | -4 | 1 | 35 | FLuc counter=72*
Cc1ccc(C(=O)NCc2ccco2)cc1[N+](=O)[O-] | 1 | -18 | 8 | -2 | -1 | x
C=C1CCC[C@]2(C)C[C@H]3OC(=O)C(CN4CC(C)OC(C)C4)[C@H]3C[C@@H]12 (stereo partly drawn) | -21 | 35 | 0 | -17 | 0 | x
Cc1nn(-c2ccccc2)c(C)c1/C=C/C(=O)OCC(=O)Nc1ccc(S(N)(=O)=O)cc1 | x | 4 | -2 | -1 | -1 | x
COc1cc(NCCCCCCCN)c2ncccc2c1 | 1 | 34 | 54 | 13 | 0 | x
COc1ccc(C(CNC(=O)c2oc3cc(C)c(C)cc3c2C)N2CCCCC2)cc1 (stereo not drawn) | 11 | 51* | 7 | 0 | 2 | -10
O=C(Cn1ncc(Cl)c(Cl)c1=O)c1ccc2c(c1)OCCO2 | x | 100* | 112* | 113* | -3 | 82* | FLuc counter=52*
Cc1noc(C)c1COc1ccc(C(=O)N2CCN(S(=O)(=O)c3cccc(F)c3)CC2)cc1 | x | 15 | -11 | -4 | 0 | x
